Measurements from PubChem BioAssay.
Values joined by “and” are separate entries in the source; they are usually repeats but may differ in a detail not shown here. Equal values may be shown once. Active and inactive are the calls of the source.

Experiments:
Albumin (Bos taurus) = Albumin (Bos taurus) (UniProt P02769); assay: bovine serum albumin binders on microarray, profiling panel, artefact control for SMM control protein annotation, biochemical, small-molecule microarray, Alexa647 label, 635/667 nm fluorescence (AID 1118); details: BSA-A647 binding, fluorescence 635 nm, higher = more signal;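 note: score merges 667 nm emission intensity and signal-to-noise per printed compound spot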
[1] = small-molecule microarray binders of probe aXIP, primary screen, biochemical, NeuroSMM set, 635/667 nm fluorescence (AID 1119); details: higher = more signal, called active from +8 up or from −8 down unless noted;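 note: probe is the protein aXip251-270 applied at 1 µg/mL to compound-printed slides; binding of probe to printed compounds measured as 667 nm fluorescence plus signal to noise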
[2] = small-molecule binders of probe aNOTCH3, primary screen, biochemical, small-molecule microarray, 635/667 nm fluorescence (AID 1120); details: higher = more signal; small-molecule microarray, probe aNOTCH3, fluorescence unless noted;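 note: probe is a biotin-tagged antibody raised against NOTCH3 rather than NOTCH3 protein; score merges spot fluorescence near 667 nm with spot signal to noise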
[3] = small-molecule binders of probe aNOTCH2, primary screen, biochemical, small-molecule microarray, 635/667 nm fluorescence (AID 1121); details: higher = more signal; small-molecule microarray, probe aNOTCH2, fluorescence unless noted;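 note: score merges feature fluorescence read at 667 nm with its signal to noise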
[4] = target: Carbonic anhydrase 2 (Homo sapiens) (UniProt P00918); assay: CAII small-molecule binders, profiling panel, biochemical, small-molecule microarray, Alexa647-labelled CAII (AID 1122); details: CAII-A647 binding fluorescence, higher = more signal
[5] = COS7 lysate on small-molecule microarray, probe aHis, 635 nm (AID 1123); details: higher = more signal; small-molecule microarray, COS7 cell lysate, probe aHis, fluorescence unless noted;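 note: z-score combines 667nm fluorescence intensity with signal-to-noise per printed compound spot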
[6] = compound binding in COS7 lysate, probe aLAP1, primary screen, cell lysate, small-molecule microarray (AID 1124); details: higher = more signal; small-molecule microarray, COS7 cell lysate, probe aLAP1, fluorescence unless noted;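 note: lysate comes from COS7 cells expressing LAP1 and is applied at 0.3 µg/mL; score merges spot fluorescence near 667 nm with signal-to-noise over triplicate slides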
Sam68 (KHDRBS1) = assay: Sam68 small-molecule binders, primary screen, biochemical, small-molecule microarray, 635 nm fluorescence (AID 1125); details: small-molecule microarray binding, higher = more signal;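 note: score merges 667 nm channel intensity with signal to noise over triplicate slides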
[7] = system: Chordin-like protein 2 (CHRDL2); assay: CHRDL2 small-molecule binders, primary screen, biochemical, small-molecule microarray, 635 nm fluorescence (AID 1126); details: small-molecule microarray binding, fluorescence 635 nm; higher = more signal;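 note: printed compound slides probed with Chrdl2 protein at 4 µg/mL for 1 h at 4 C; score merges 667 nm emission intensity with signal to noise over three replicate slides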
[8] = target: Concanavalin-A (Canavalia ensiformis) (UniProt P02866); assay: ConA small-molecule binders, primary screen, artefact control for SMM control protein annotation, biochemical, small-molecule microarray, Alexa647 label, 635 nm (AID 1127); details: ConA-A647 binding fluorescence, higher = more signal;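 note: z combines 667 nm emission intensity with signal-to-noise across three replicate slides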
Sequence of Concanavalin-A (Canavalia ensiformis) (P02866 whole entry, looked up): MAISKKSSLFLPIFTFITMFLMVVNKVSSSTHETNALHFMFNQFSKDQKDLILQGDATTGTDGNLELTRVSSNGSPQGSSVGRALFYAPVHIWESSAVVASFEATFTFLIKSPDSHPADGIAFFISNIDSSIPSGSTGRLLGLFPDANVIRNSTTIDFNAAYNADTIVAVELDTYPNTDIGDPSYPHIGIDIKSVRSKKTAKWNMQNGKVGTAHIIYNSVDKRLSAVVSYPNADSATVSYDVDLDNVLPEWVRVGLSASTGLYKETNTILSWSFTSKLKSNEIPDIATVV

Sequence of Albumin (Bos taurus) (P02769 whole entry, looked up): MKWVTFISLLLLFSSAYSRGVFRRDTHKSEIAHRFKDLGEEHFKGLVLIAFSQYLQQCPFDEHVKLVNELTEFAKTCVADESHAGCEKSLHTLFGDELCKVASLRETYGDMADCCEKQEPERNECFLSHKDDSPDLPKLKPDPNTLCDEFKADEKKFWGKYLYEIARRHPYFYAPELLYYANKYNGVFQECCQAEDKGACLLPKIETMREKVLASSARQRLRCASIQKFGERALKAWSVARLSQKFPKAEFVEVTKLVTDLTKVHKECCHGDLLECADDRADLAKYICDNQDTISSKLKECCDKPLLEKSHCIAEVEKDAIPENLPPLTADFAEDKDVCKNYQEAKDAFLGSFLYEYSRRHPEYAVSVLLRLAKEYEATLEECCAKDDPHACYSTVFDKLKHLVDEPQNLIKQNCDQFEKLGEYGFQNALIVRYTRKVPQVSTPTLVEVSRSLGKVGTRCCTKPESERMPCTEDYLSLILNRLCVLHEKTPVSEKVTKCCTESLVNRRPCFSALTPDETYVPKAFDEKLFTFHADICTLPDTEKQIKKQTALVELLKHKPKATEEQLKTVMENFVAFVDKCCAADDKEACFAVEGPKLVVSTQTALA

| SMILES | composite z-score (Albumin (Bos taurus)) | composite Z-score [1] | composite z-score [2] | composite z-score [3] | composite z-score [4] | composite z-score [5] | composite z-score [6] | composite z-score (Sam68 (KHDRBS1)) | composite z-score [7] | composite z-score [8] |
| --- | --- | --- | --- | --- | --- | --- | --- | --- | --- | --- |
| CN1CCC(c2ccc(CO)cc2)=CC1c1cccs1 (stereo not given) | -0.105 | 0.204 (inactive) | 0.956 | -0.14 | 0.737 | -0.563 | 0.179 | -1.28 | 1.35 | 0.199 |
| C[C@H]1O[C@H]2C3=C(C(=O)[C@@H]4O[C@@H]4[C@@H]3O)[C@@H]1[C@@H]1[C@@H](C)OC=C3[C@@H](O)[C@H]4O[C@H]4C(=O)[C@]312 | 0.664 | 0.19 (inactive) | -0.0947 | -0.125 | 0.26 | -0.393 | -0.494 | -1.77 | -0.0769 | -1.83 |
| CCCc1cc2c(n1Cc1ccc(C)cc1)C(C)C1CN(C(=O)c3ccccc3)C(C)(C(=O)OC)C21 (stereo not given) | 0.864 | 1.3 (inactive) | 0.773 | 1.03 | 0.803 | 2.02 | 1.45 | 0.52 | -0.809 | 0.453 |
| C[C@@H]1Cc2c(cnc3c2CN(C)CC3)CO1 | -0.537 | 0.266 (inactive) | -0.0902 | -0.111 | -0.0903 | 0.233 | -0.268 | -0.512 | 0.975 | -1.28 |
| CCCc1cc2c(n1CCO)C(C)C1CN(C(=O)c3ccccc3)C(C)(C(=O)OC)C21 (stereo not given) | 0.979 | 0.43 (inactive) | 1.25 | 0.424 | 0.843 | 3.26 | 1.09 | 0.563 | -1.23 | 1.11 |
| COC(=O)[C@H]1[C@@H](O)[C@@]2(O)c3c(OC)cc(OC)cc3O[C@@]2(c2ccc(OC)cc2)[C@@H]1c1ccccc1 | 0.0007 | -0.619 (inactive) | -0.101 | -0.0439 | -0.0268 | 0.309 | 0.413 | 0.34 | 0.671 | 0.37 |
| COC(=O)NCC=Cc1nc(CCC=CC(=O)O[C@H]2CC3CC(=O)O[C@@H](C=CCC(C)C)C[C@@H]4CC[C@H](C)[C@@H](C[C@@H](OC)C[C@H](C2)O3)O4)co1 | -0.27 | 0.0506 (inactive) | -0.095 | -0.14 | -0.303 | -0.263 | 0.411 | -1.03 | -0.647 | -1.63 |
| c1ccc(-c2cc3c(nc2-c2ccccc2)CCNC3)cc1 | 0.525 | -0.369 (inactive) | 0.103 | -0.131 | -0.301 | -0.323 | -0.171 | -0.653 | 0.12 | -0.269 |
| COC(=O)[C@@]1(Cc2ccccc2)[C@H]2c3cc(C(=O)N(C)C)n(C)c3C[C@H]2CN1C(=O)c1ccccc1 | 0.958 | -0.183 (inactive) | 0.165 | 0.111 | 0.839 | 3.26 | 1.29 | -0.299 | -0.652 | 0.396 |
| CN1CCC(c2ccc(CO)cc2)=CC1C1CC1 (stereo not given) | -1.02 | -0.557 (inactive) | 0.0357 | -0.192 | -0.0046 | -0.106 | -0.334 | -0.172 | 0.0276 | 0.28 |
| OCc1ccc(C2=CC(C3CC3)N(Cc3sc4ccccc4c3Cl)CC2)cc1 (stereo not given) | -0.0477 | 0.565 (inactive) | -0.0932 | -0.133 | 0.306 | 0.88 | 0.434 | 1.07 | 0.529 | 0.948 |
| CCCc1cc2c(n1Cc1ccco1)C(C)C1CN(C(=O)c3ccccc3)C(C)(C(=O)OC)C21 (stereo not given) | 0.953 | 0.829 (inactive) | 0.247 | 0.374 | 0.744 | 0.747 | 0.859 | 0.878 | 0.515 | 0.851 |
| COC(=O)[C@@]1(Cc2ccccc2)[C@H]2c3cc(C(=O)N(C)C)[nH]c3C[C@H]2CN1C(=O)c1ccccc1 | 0.772 | -0.0667 (inactive) | -0.0017 | -0.0193 | 0.896 | -0.0769 | 0.0772 | -1.41 | -0.219 | -0.394 |
| CN1CCc2nc(CO)c(CO)cc2C1 | 0.372 | 0.396 (inactive) | 0.133 | -0.115 | 0.2 | 0.121 | -0.13 | 0.132 | 0.476 | -0.446 |
| COC(=O)[C@@]1(Cc2ccc(F)cc2)[C@H]2c3cc(C(=O)N(C)C)[nH]c3C[C@H]2CN1C(=O)c1ccccc1 | 0.659 | 0.495 [setting not given] (inactive) | -0.0414 [setting not given] | -0.0763 [setting not given] | 0.777 | 0.694 [setting not given] | 0.18 [setting not given] | 0.361 | -0.268 | 0.419 |
| CCOC(=O)[C@H]1CC=C2C(=O)Oc3ccc(Br)cc3[C@@H]21 | -0.104 | 0.35 (inactive) | -0.245 | -0.0896 | 0.663 | 1.95 | 0.328 | 0.893 | -1.24 | 1.13 |

| SMILES | composite z-score (Albumin (Bos taurus)) | composite Z-score [1] | composite z-score [2] | composite z-score [3] | composite z-score [4] | composite z-score [5] | composite z-score [6] | composite z-score (Sam68 (KHDRBS1)) | composite z-score [7] | composite z-score [8] |
| --- | --- | --- | --- | --- | --- | --- | --- | --- | --- | --- |
| COc1cc2c(cc1O)C(C)N(C)CC2 (stereo not given) | 0.122 | 0.104 (inactive) | -0.0967 | -0.0877 | 0.545 | 0.594 | 0.209 | -1.24 | -0.432 | 0.519 |
| CCCc1cc2c(n1Cc1cccc(Cl)c1)C(C)C1CN(C(=O)c3ccccc3)C(C)(C(=O)OC)C21 (stereo not given) | 1.01 | -0.244 (inactive) | 0.0372 | 0.0293 | 0.797 | 2.68 | 0.719 | 0.958 | -1.94 | 0.298 |
| O=P(c1ccccc1)(c1ccccc1)N1CC2(CC2)CC(O)(c2ccccc2)C1 (stereo not given) | 0.498 | 0.284 (inactive) | 0.392 | 0.193 | 0.835 | 3.3 | 1.19 | 0.584 | -0.31 | 0.462 |
| CCCC=C(CCC)[C@@H](NP(=O)(c1ccccc1)c1ccccc1)c1ccccc1 | 0.377 | 0.655 (inactive) | 0.0873 | -0.053 | -0.0222 | 0.122 | -0.264 | 0.986 | -0.141 | 1.07 |
| CCc1cc2c(nc1CC)CCN(CCC(C)=NOC)C2 | 0.802 | 0.154 (inactive) | 0.256 | -0.0028 | 0.639 | 0.45 | 1.21 | 0.92 | 0.639 | -0.426 |
| CCOC(=O)[C@H]1CC=C2C(=O)Oc3ccccc3[C@@H]21 | 0.445 | -0.123 (inactive) | -0.126 | -0.162 | 0.568 | 0.468 | 1.3 | -0.491 | -0.94 | 0.122 |
| C=C(CC1(CNP(=O)(c2ccccc2)c2ccccc2)CC1)c1ccccc1 | 0.44 | -0.0318 (inactive) | 0.179 | 0.0312 | 0.809 | 1.2 | 0.399 | -0.975 | -0.754 | -0.139 |
| COC(=O)[C@H]1[C@H](c2ccccc2)C(=O)[C@]2(O)c3ccccc3O[C@@]12c1ccccc1 | 0.394 | 0.311 (inactive) | 0.0833 | -0.199 | -0.132 | 0.0246 | -0.0474 | 0.198 | 0.263 | 0.711 |
| C=C(CC1(C(C)NP(=O)(c2ccccc2)c2ccccc2)CC1)c1ccccc1 (stereo not given) | 0.314 | -0.589 (inactive) | 0.143 | 0.038 | 0.596 | 3.14 | 0.425 | 1.18 | -0.0819 | 0.711 |
| COC(=O)C1(C)C=C2C(=C(C)C(=O)C2C)CN1 (stereo not given) | 0.395 | 0.727 (inactive) | -0.219 | 0.0145 | 0.917 | 2.82 | 1.46 | -0.326 | -0.471 | -2.16 |
| OCc1ccc(C2=CC(c3cccs3)N(Cc3cccc(OC(F)(F)F)c3)CC2)cc1 (stereo not given) | 0.343 | -0.375 (inactive) | -0.0596 | -0.115 | 0.197 | 0.609 | -0.368 | 0.277 | 0.396 | -0.426 |
| COc1cc2c(cc1O)C=[N+](C)CC2 | 0.502 | -0.296 (inactive) | -0.0377 | -0.133 | 0.329 | -0.4 | -0.93 | -1.67 | 0.185 | -1.48 |
| COC(=O)[C@H]1C(=O)c2ccccc2O[C@@](C(=O)OC)(c2ccccc2)[C@@H]1c1ccccc1 | -0.764 | 0.181 (inactive) | -0.27 | -0.125 | -0.466 | -0.583 | -0.129 | -0.988 | -0.0221 | -0.0286 |
| CCCC[C@@H]1C[C@H]1[C@@H](NP(=O)(c1ccccc1)c1ccccc1)c1ccc(Cl)cc1 | 0.708 | 0.198 (inactive) | 0.092 | -0.0684 | 0.307 | 0.807 | -0.162 | -0.331 | -0.226 | 0.302 |
| C[C@@H]1OC=C2[C@@H](O)[C@H]3O[C@H]3C(=O)[C@]23[C@H]1[C@H]1C2=C([C@@H](O)[C@H]4O[C@H]4C2=O)[C@@H]3O[C@@H]1C | -0.745 | 0.278 (inactive) | -0.063 | -0.147 | -0.355 | -0.934 | -0.266 | -1.86 | 0.584 | -0.66 |
| CC1N(P(=O)(c2ccccc2)c2ccccc2)CC(O)(c2ccccc2)CC12CC2 (stereo not given) | 0.728 and 0.608 | 0.311 (inactive) and 0.617 (inactive) | -0.136 and 0.15 | 0.148 and 0.256 | 0.596 and 0.631 | 3.25 and 2.52 | 0.934 and 0.881 | 0.723 and -0.577 | -0.665 and -0.801 | -0.358 and -0.0278 |
